# PAFAH1B2 FP inh = blocks human PAF acetylhydrolase 1b catalytic subunit 2 | inhibition, % at 3.39 µM | recombinant PAFAH1B2, FP-rhodamine activity probe, fluorescence polarization | actives 1.2% (n = 340,000);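 active means inhibition above the mean of all tested compounds plus 3 SD, cut at about 24% in these data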
# PAFAH1B3 FP inh = blocks human PAF acetylhydrolase 1B catalytic subunit 3; Q15102; recombinant PAFAH1B3, FP-rhodamine probe, fluorescence polarization; inhibition, % at 3.39 µM; actives 0.28% (n = 340,000); AID 492972;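 active means inhibition above the screen-wide average of all tested compounds plus 3 SD, cut at about 25% in these data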
# Target sequence (Q15102 whole entry, looked up): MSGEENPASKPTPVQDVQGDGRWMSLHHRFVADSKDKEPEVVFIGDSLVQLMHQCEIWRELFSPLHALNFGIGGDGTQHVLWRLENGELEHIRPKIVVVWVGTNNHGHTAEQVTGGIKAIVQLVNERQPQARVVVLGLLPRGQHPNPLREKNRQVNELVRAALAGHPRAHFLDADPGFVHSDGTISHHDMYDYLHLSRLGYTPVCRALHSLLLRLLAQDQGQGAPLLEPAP
# PP5 inh = blocks human protein phosphatase 5 activity. AID 1987. inhibition, % at 6.7 µM. actives 0.18% (n = 320,000). purified PP5c, OMFP substrate fluorescence;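 active means inhibition above the campaign's mean inhibition across all tested compounds plus 3 SD, cut at about 9.5% in these data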
# PAFAH2 FP inh = inhibitors of human PAFAH2; Q99487; recombinant PAFAH2, FP-rhodamine activity probe, fluorescence polarization; inhibition, % at 3.39 µM; actives 0.99% (n = 340,000);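 active means inhibition above the mean over all tested compounds plus 3 SD, cut at about 30% in these data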;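 further: inhibitors block probe labeling of enzyme so polarization drops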
# Fh CTSL1 inh = blocks F. hepatica cathepsin L1 in PFM18AAP counter-screen | recombinant F. hepatica cathepsin L1, Z-Leu-Arg-MCA fluorescence | inhibition, % at 5.96 µM | actives 0.49% (n = 300,000);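 active means inhibition above the mean of all tested compounds plus 3 SD, set per screening campaign, cut at about 17% in these data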
# pPAFAH FP inh = inhibitors of human plasma PAF acetylhydrolase (pPAFAH) | actives 1.5% (n = 330,000) | Q13093 | inhibition, % at 3.39 µM | recombinant pPAFAH, FP-rhodamine probe fluorescence polarization;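 active means inhibition above the mean inhibition across the screen plus 3 SD, cut at about 25% in these data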;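 further: inhibitors block binding of the rhodamine activity-based probe so polarization drops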
# PP5 conf = PP5 (human) inhibition, confirmation | shares compounds with PP5 inh | Purified PP5, fluorogenic phosphatase substrate, fluorescence | inhibition, % at 6.7 µM | actives 22% (n = 460) | AID 2331; in the data active means inhibition above about 9.5%
# PP1 counter 3x = inhibits human PP1 phosphatase in PP5 counter-screen | shares compounds with PP5 inh | PP1 enzyme, fluorescent phosphatase substrate | inhibition, % at 6.7 µM | actives 4% (n = 460); in the data active means inhibition above about 16%
# Target sequence (P62136 whole entry, looked up): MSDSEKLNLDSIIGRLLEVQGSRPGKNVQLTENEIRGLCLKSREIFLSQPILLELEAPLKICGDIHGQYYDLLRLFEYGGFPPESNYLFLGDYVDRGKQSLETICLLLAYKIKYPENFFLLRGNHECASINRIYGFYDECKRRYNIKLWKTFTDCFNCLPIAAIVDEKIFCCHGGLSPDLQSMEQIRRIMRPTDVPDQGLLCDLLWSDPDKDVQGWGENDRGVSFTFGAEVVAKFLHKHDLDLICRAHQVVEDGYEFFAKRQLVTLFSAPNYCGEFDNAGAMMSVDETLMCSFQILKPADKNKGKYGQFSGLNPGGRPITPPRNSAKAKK
# pPAFAH FP conf = confirmation of human plasma PAF acetylhydrolase (pPAFAH) inhibitors | shares compounds with pPAFAH FP inh | recombinant pPAFAH, FP-Rh probe fluorescence polarization | inhibition, % at 3.39 µM | actives 72% (n = 2,300);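 active means mean inhibition of the triplicate above the hit cutoff set for the earlier primary screen, cut at about 25% in these data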
# PAFAH1B3 conf FP = PAFAH1B3 (human) inhibition, confirmed; inhibition, % at 3.39 µM; AID 493032; shares compounds with PAFAH1B3 FP inh; recombinant PAFAH1B3, FP-Rh activity-based probe, fluorescence polarization; actives 30% (n = 390);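 active means average inhibition over triplicate runs above the hit cutoff set in the earlier primary screen, cut at about 25% in these data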
# Hits are given with their value; 0 = inactive; - = no result shown. Shown are actives, neighbours in structure and some others; about 3% of the full set was active somewhere.
SMILES,PAFAH1B2 FP inh,PAFAH1B3 FP inh,PP5 inh,PAFAH2 FP inh,Fh CTSL1 inh,pPAFAH FP inh,pPAFAH FP conf,others
COc1ccc(C)cc1Nc1n[n+](-c2ccccc2)c(-c2c(Cl)cccc2Cl)s1,-,-,0,-,0,53,53,
COc1ccc(-c2ccc3c(c2)C2CC3CCN2S(=O)(=O)c2ccccc2C)cc1 (configuration not stated),0,0,-,0,-,-,-,
COc1ccc(OC)c(NC(=O)CSc2nc(=O)n(Cc3ccccn3)c3c2CCC3)c1,0,0,0,0,0,0,-,
CCC(C)N(C(=O)COC(=O)c1cc([N+](=O)[O-])ccc1N1CCOCC1)C1CCS(=O)(=O)C1 (configuration not stated),0,0,0,0,0,40,0,
O=C(/C=C/c1ccc(O)cc1)c1ccc(NC2=C(N3CCCCC3)C(=O)c3ccccc3C2=O)cc1,0,53.8,9.9,0,32.8,0,-,PP5 conf=37.1;PP1 counter 3x=0;PAFAH1B3 conf FP=0
O=S(=O)(NCCc1ccncc1)c1ccc(Br)cc1,0,0,0,0,0,0,-,
CCOCCn1c(=O)c2c(nc3n2CCCN3Cc2ccccc2)n(C)c1=O,0,0,0,0,0,41.5,0,
O=C(COC(=O)c1n[nH]c(=O)c2ccccc12)Nc1ccccc1F,0,0,-,0,-,0,-,
CC(C)(C)c1ccc(C(=O)Nc2sc3c(c2C(=O)O)CCC3)cc1,46.8,0,0,0,0,36.7,41.2,
O=C(O)CSc1ncnc2scc(-c3ccccc3)c12,0,0,0,0,0,0,-,
CN(/N=C/c1ccc(O)cc1O)c1nc(-c2ccccc2)cc(-c2ccccc2)n1,0,0,0,0,0,36.6,0,
C=CCN=C(NC#N)SCC(=O)c1cccc(OC)c1,0,0,0,0,0,60.9,0,
CSc1ccc(CN(C)C(=O)c2ccc(S(=O)(=O)Nc3c(C)n(C)n(-c4ccccc4)c3=O)cc2)cc1,0,0,-,0,-,-,-,
O=C(CN1C(=O)c2ccccc2S1(=O)=O)Nc1cc(S(=O)(=O)N2CCCCC2)ccc1Cl,0,0,-,0,-,-,-,
CCn1c(=O)c([N+](=O)[O-])c(N2CCN(Cc3ccc4c(c3)OCO4)CC2)c2ccccc21,0,0,10,0,0,0,-,PP5 conf=0;PP1 counter 3x=0
COCC(=O)N(Cc1cc2cccc(C)c2[nH]c1=O)c1ccccc1,0,0,10.0,0,0,0,-,PP5 conf=0;PP1 counter 3x=0
COc1ccccc1N=Nc1ccc(O)c2ncccc12,0,0,0,0,0,43.8,25.2,
Cc1ccc(NS(=O)(=O)c2ccc(-c3ccc(=O)[nH]n3)o2)cc1,0,0,0,0,0,36,0,
Oc1cc(NCc2ccc(F)cc2)cc2cccnc12,0,0,-,0,-,0,-,
O=C(CCNC(=O)c1ccc(Cl)cc1)NCc1ccco1,0,0,-,0,-,0,-,
CN1C(=O)CCC(CCC(=O)O)(c2ccccc2O)C1=O (configuration not stated),0,0,0,0,0,0,-,
CSc1ccc(/C=C(/NC(=O)c2ccco2)C(=O)N2CCCCC2)cc1,0,0,0,0,0,0,-,
FC(F)C(F)(F)C(F)(F)C(F)(F)c1cc(-c2ccccc2)n[nH]1,0,0,10.8,0,0,56.2,49.5,PP5 conf=9.7;PP1 counter 3x=0
CN(C(=O)c1cccc(Br)c1)C1CCS(=O)(=O)C1 (configuration not stated),0,0,0,0,0,0,-,
CCCCC[C@@H]1C=C(C(=O)O)[C@H](c2cccc(C)c2)N1S(=O)(=O)c1ccc(C)cc1,0,0,-,0,-,0,-,
SMILES,PAFAH1B2 FP inh,PAFAH1B3 FP inh,PP5 inh,PAFAH2 FP inh,Fh CTSL1 inh,pPAFAH FP inh,pPAFAH FP conf,others
O=C(N/N=C/c1ccc([N+](=O)[O-])o1)c1cn(-c2ccccc2)nc1-c1ccc(Cl)cc1,0,0,0,0,0,0,-,
COc1ccc(/C=N/NC2=NS(=O)(=O)c3ccccc32)cc1OC,0,0,0,0,0,0,-,
CCCOC(=O)c1ccc(Oc2c(-c3ccc(O)cc3O)n[nH]c2C)cc1,0,0,16.1,0,0,0,-,PP5 conf=0;PP1 counter 3x=0
Oc1c(Br)cc(Br)cc1/C=N/Nc1ccc(Cl)nn1,0,0,0,0,0,0,-,
COC(=O)N/N=C/c1cc(N=Nc2ccccc2Cl)ccc1O,0,0,0,0,0,0,-,
N#Cc1c(NC(=O)c2ccc(Br)o2)n(-c2ccccc2)c2nc3ccccc3nc12,0,64.8,11.5,0,0,0,-,PP5 conf=32.9;PP1 counter 3x=16.3;PAFAH1B3 conf FP=48.0
Cc1nc(C(=O)NC2CCCCC2)sc1C1(C)CC(c2cccnc2)=NO1 (configuration not stated),-,-,0,-,0,0,-,
Cc1ccc(S(=O)(=O)N2CCN(C(=O)C(C)Cn3nc(C)c(C)c3C)CC2)cc1 (configuration not stated),0,0,0,0,0,0,-,
O=C(O)/C=C/c1ccc(S(=O)(=O)NCc2ccco2)cc1,0,0,0,0,0,0,-,
Cc1c(C(=O)Nc2cccc(F)c2)cnn1-c1ccccc1,0,0,0,0,0,0,-,
Cc1ccc(C(=O)NC2(O)C(=O)c3ccccc3C2=O)cc1C,0,37.4,15.0,0,58.3,0,-,PP5 conf=41.2;PP1 counter 3x=0;PAFAH1B3 conf FP=36.9
O=S(=O)(c1ccc(NC(=S)N/N=C/c2ccc(O)c(O)c2)cc1)N1CCOCC1,0,0,0,0,0,65.2,61.1,
Cc1cc(C(=O)N/N=C2\CC(=O)CC(C)(C)C2)c(C)n1-c1ccc(F)cc1,0,0,0,0,0,41.4,63.5,
COC(=O)c1ccccc1-c1c2ccc(=N)cc-2oc2cc(N)ccc12,133.9,149.5,0,147.8,-,125.6,132.1,
CN(C)C1=NCCN1CCC1CCCC1,0,0,0,0,0,0,-,
NC(=O)c1ccc(C(F)(F)F)n(Cc2ccc(Cl)cc2)c1=O,0,0,9.9,0,0,0,-,PP5 conf=0;PP1 counter 3x=0
CCOC(=O)CN1CCc2c(C)nc3c(-c4ccc(OC)c(OC)c4)cnn3c21,0,0,12,0,0,0,-,PP5 conf=0;PP1 counter 3x=0
Cc1ccc(NS(=O)(=O)c2ccc(NC(=O)c3cccc(NC(=O)C(C)C)c3)cc2)cc1,0,0,9.8,0,0,0,-,PP5 conf=0;PP1 counter 3x=0
Cc1cc(C(=O)N/N=C2\CC(=O)CC(C)(C)C2)c(C)n1-c1ccccc1,0,0,0,0,0,36.9,33.9,
CCOc1ccc(-c2n[nH]c(C)c2Oc2ccccc2OC)c(O)c1,0,0,10.7,0,0,0,-,PP5 conf=0;PP1 counter 3x=0
CN(C)c1ccc(N/C=C/C(=O)c2ccccc2)cc1,0,0,0,0,0,39,0,

# Screens deposited in PubChem BioAssay by The Scripps Research Institute Molecular Screening Center.
